Reference: PubChem BioAssay (EPA / NIEHS)
Results filed as inconclusive are left out. Active and inactive are the calls of the source. Rule for the calls, unless noted: active = hit-call score of the fitted dose curve at least 0.9, where 1 is the maximum; inconclusive = response in the unintended direction; inactive = score below 0.9.

What was measured:
[1] = TOX21_p53_BLA_p2_viability: Viability Assessment in the Tox21 HCT-116 p53 Agonism Beta-lactamase Assay, Phase 2 (AID 2283591);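 note: compound exposure lasted 16 h at 37 °C; actives lower the ATP signal meaning cytotoxicity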
Summary of the method: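 HCT-116 p53-bla cells (4000/well) rested 5 h at 37C, then received compounds in DMSO (217-fold dilution) for 16 h at 37C, 5% CO2. After the CCF4 read, CellTiter-Glo was added; ATP luminescence was read after 30 min at room temperature.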

[2] = biological target: Cellular tumor antigen p53 (Homo sapiens) (UniProt P04637); assay: TOX21_p53_BLA_p2_ratio: Tox21 HCT-116 p53 Agonism Beta-lactamase Assay, Ratio, Phase 2 (AID 2283592)
Summary of the method: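 HCT-116 cells with p53-responsive beta-lactamase reporter, 4000 cells/well, preincubated 5 h, then compound in DMSO (217-fold dilution) for 16 h at 37C. CCF4-AM substrate 2 h at room temperature; 460/530 nm emission ratio fitted upward versus DMSO.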

[3] = TOX21_p53_BLA_p3_viability: Viability Assessment in the Tox21 HCT-116 p53 Agonism Beta-lactamase Assay, Phase 3 (AID 2283593);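 note: cells exposed to compound for 16 h before reading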
Summary of the method: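 HCT-116 cells (4000/well) rested 5 h at 37C, then got DMSO compounds by pin tool (217-fold dilution) for 16 h at 37C, 5% CO2. After the bla read, CellTiter-Glo was added and luminescence read at 30 min, room temperature.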

[4] = biological target: Cellular tumor antigen p53 (Homo sapiens) (UniProt P04637); assay: TOX21_p53_BLA_p3_ratio: Tox21 HCT-116 p53 Agonism Beta-lactamase Assay, Ratio, Phase 3 (AID 2283596)
Summary of the method: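 HCT116 p53-bla cells (4000/well) given compound in DMSO (217-fold dilution) after 5 h, incubated 16 h at 37C. CCF4-AM substrate 2 h at room temperature; 460/530 nm emission ratio, gain fitted against DMSO.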

[5] = TOX21_p53_BLA_p4_viability: Viability Assessment in the Tox21 HCT-116 p53 Agonism Beta-lactamase Assay, Phase 4 (AID 2283597);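 note: hits lower the luminescence signal meaning cytotoxicity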
Summary of the method: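 HCT-116 p53-bla cells, 4000/well, dosed after 5 h attachment and incubated 16 h at 37 °C, 5% CO2. Viability from CellTiter-Glo ATP luminescence after 30 min at room temperature, taken after the beta-lactamase read; loss of signal indicates cytotoxicity.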

[6] = biological target: Cellular tumor antigen p53 (Homo sapiens) (UniProt P04637); assay: TOX21_p53_BLA_p5_ratio: Tox21 HCT-116 p53 Agonism Beta-lactamase Assay, Ratio, Phase 5 (AID 2283599)
Summary of the method: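 HCT-116 cells carrying a p53-inducible beta-lactamase reporter were seeded at 4000 cells/well and dosed after 5 h with compound in DMSO (217-fold dilution). After 16 h at 37C, CCF4-AM substrate was added for 2 h, and the 460/530 nm emission ratio was scored as gain-of-signal versus DMSO.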

[7] = TOX21_p53_BLA_p5_viability: Viability Assessment in the Tox21 HCT-116 p53 Agonism Beta-lactamase Assay, Phase 5 (AID 2283600)
Summary of the method: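 HCT-116 p53 beta-lactamase reporter cells, 4000/well, were exposed to compound (pin transfer, 217-fold dilution) for 16 hours at 37C. Cellular ATP was read by CellTiter-Glo luminescence after 30 min at room temperature.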

[8] = biological target: Cellular tumor antigen p53 (Homo sapiens) (UniProt P04637); assay: TOX21_p53_BLA_p4_ratio: Tox21 HCT-116 p53 Agonism Beta-lactamase Assay, Ratio, Phase 4 (AID 2283601)
Summary of the method: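 HCT116 cells carrying an inducible beta-lactamase reporter were plated at 4000 cells/well, rested 5 h, then exposed to compounds in DMSO (217-fold dilution) for 16 h at 37C. CCF4-AM substrate was loaded 2 h at room temperature; 460/530 nm emission ratio scored gain-of-signal versus DMSO.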

[9] = CCTE_Harrill_HTTr_Viability_MCF7: CCTE's 6-hour Cell Viability Assessment for the High-Throughput Transcriptomics (HTTr) Platform, in MCF-7 cells cultured in DMEM + 10% fetal bovine serum, Harrill Lab (AID 2284010; active = hit-call score of the fitted dose curve at least 0.9, where 1 is the maximum; inactive = score below 0.9)
Summary of the method: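 MCF-7 cells in DMEM + 10% FBS, 384-well, exposed 6 h to an eight-point dilution series. Membrane integrity scored by high-content imaging of propidium iodide exclusion; bidirectional fit versus DMSO.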

[10] = CCTE_Harrill_HTTr_Apoptosis_MCF7: CCTE's 6-hour Apoptosis Assessment for the High-Throughput Transcriptomics (HTTr) Platform, in MCF-7 cells cultured in DMEM + 10% fetal bovine serum, Harrill Lab (AID 2284011; active = hit-call score of the fitted dose curve at least 0.9, where 1 is the maximum; inactive = score below 0.9)
Summary of the method: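 MCF-7 cells in DMEM + 10% FBS exposed 6 h to chemicals over an eight-point dilution series. Caspase-3/7 activation imaged by high-content CellEvent Green staining; fitted bidirectionally versus DMSO.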

[11] = biological target: Thyroid hormone receptor alpha (Rattus norvegicus) + Thyroid hormone receptor beta (Rattus norvegicus) (UniProt P18113+P63059); assay: TOX21_TR_LUC_GH3_Antagonist_Followup: Tox21 GH3 Thyroid Hormone Receptor Antagonism Luciferase Follow-Up Assay (AID 2283942)
Summary of the method: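 Rat pituitary GH3 cells with a TRα/TRβ-driven luciferase reporter, 5 h attachment, then 15 concentrations (92 uM to 5nM final) plus 1.0 nM T3 agonist, 24 h at 37C/5% CO2. ONE-Glo luminescence; signal change fitted against DMSO baseline.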

[12] = TOX21_TRB_BLA_Antagonist_Followup_viability: Viability Assessment in the Tox21 Thyroid Hormone Receptor beta Antagonism Beta-lactamase (BLA) Follow-Up Assay (AID 2283961)
Summary of the method: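 HEK293T cells with GAL4-human TRβ LBD and UAS-bla reporter, 3,000 cells/well in 2% charcoal-stripped FBS medium; 11-point concentrations in triplicate, 18 h at 37C. Viability from ATP by CellTiter-Glo luminescence, 30 min RT, same plates.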

[13] = biological target: Retinoic acid receptor RXR-alpha (Homo sapiens) (UniProt P19793); assay: TOX21_TR_RXR_BLA_Antagonist_Followup_ratio: Tox21 Thyroid Hormone Receptor beta Retinoid X Receptor alpha (RXRa) Antagonism Beta-lactamase (BLA) Follow-Up Assay, Ratio (AID 2283972)
Summary of the method: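 RXRa-UAS-bla HEK293T cells, 2,500/well in phenol red-free DMEM with 2% charcoal-stripped FBS, 5 h attachment, then compounds (11 concentrations, triplicate) for 16 h at 37C; FRET-B/GCCF4-AM substrate 2 h RT; 460:530 nm ratio, loss of signal vs DMSO.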

[14] = CCTE_Harrill_HTTr_CellCount_MCF7: CCTE's Cell Proliferation Assessment for the High-Throughput Transcriptomics (HTTr) Platform, Harrill Lab (AID 2284012);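 note: intended direction is loss of nuclei count meaning fewer cells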
Summary of the method: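 MCF7 cells exposed 6 hours to an eight-point dilution series; Hoechst-stained nuclei counted by high-content imaging. Bidirectional curve fitting against DMSO baseline.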

THRB (gene 7068) [15] = biological target: THRB (gene 7068) (UniProt P10828); assay: TOX21_TRB_BLA_Antagonist_Followup_ratio: Tox21 Thyroid Hormone Receptor beta Antagonism Beta-lactamase (BLA) Follow-Up Assay, Ratio (AID 2283958)
Summary of the method: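 HEK293T cells with a GAL4-TRb LBD fusion and UAS-bla reporter, 3,000 cells/well in phenol red-free DMEM with 2% charcoal-stripped FBS. Exposed 18 h at 37C to 11 concentrations in triplicate; CCF4 460:530 nm ratio after 2 h, DMSO-referenced.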

[16] = TOX21_TR_RXR_BLA_Antagonist_Followup_viability: Viability Assessment in the Tox21 Thyroid Hormone Receptor beta Retinoid X Receptor alpha (RXRa) Antagonism Beta-lactamase (BLA) Follow-Up Assay (AID 2283979)
Summary of the method: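 RXRa-UAS-bla HEK293T cells seeded 2,500/well in phenol red-free DMEM with 2% charcoal-stripped FBS, attached 5 h, then exposed to compounds at 11 concentrations in triplicate for 16 h at 37C/5% CO2. Viability read by CellTiter-Glo ATP luminescence; bidirectional fit versus DMSO.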

THRB (gene 7068) [17] = biological target: THRB (gene 7068) (UniProt P10828); assay: TOX21_TRB_COA_Antagonist_Followup_ratio: Tox21 Thyroid Hormone Receptor beta Antagonism through Coactivator Recruitment Follow-Up Assay, Ratio (AID 2283967)
Summary of the method: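 Cell-free TR-FRET coactivator recruitment with GST-tagged TRβ LBD (5.0 nM) and fluorescein-labeled SRC-2 peptide (200 nM) detected by terbium anti-GST antibody (2 nM). The 520:495 nm emission ratio was normalized to DMSO (0%) and T3 (100%).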

Measured: AC50

THRB (gene 7068), sequence (P10828 whole entry, looked up, the tested form may be a part): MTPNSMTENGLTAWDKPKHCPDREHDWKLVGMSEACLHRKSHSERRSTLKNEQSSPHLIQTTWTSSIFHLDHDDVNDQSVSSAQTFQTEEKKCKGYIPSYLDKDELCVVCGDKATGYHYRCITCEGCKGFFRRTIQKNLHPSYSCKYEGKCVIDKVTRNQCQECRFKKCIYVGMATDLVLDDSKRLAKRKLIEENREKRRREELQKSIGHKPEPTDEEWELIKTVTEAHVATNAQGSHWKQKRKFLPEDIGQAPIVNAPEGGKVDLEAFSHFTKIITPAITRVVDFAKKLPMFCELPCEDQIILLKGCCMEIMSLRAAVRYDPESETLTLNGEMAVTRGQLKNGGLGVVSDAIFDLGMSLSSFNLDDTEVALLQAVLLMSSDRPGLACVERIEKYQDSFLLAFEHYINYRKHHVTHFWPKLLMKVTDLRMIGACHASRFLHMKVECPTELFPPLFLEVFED
Cellular tumor antigen p53 (Homo sapiens), sequence (P04637 whole entry, looked up): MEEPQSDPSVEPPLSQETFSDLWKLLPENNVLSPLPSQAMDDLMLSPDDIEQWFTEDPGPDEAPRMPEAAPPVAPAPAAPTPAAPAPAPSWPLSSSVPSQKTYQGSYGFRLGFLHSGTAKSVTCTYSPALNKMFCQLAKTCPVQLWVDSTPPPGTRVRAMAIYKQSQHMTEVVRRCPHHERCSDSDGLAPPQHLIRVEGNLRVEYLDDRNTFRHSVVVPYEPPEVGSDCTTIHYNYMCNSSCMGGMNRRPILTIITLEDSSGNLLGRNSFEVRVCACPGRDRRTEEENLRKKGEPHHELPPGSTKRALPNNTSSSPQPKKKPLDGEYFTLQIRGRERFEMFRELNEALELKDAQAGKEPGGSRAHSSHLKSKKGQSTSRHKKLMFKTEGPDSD
Retinoic acid receptor RXR-alpha (Homo sapiens), sequence (P19793 whole entry, looked up): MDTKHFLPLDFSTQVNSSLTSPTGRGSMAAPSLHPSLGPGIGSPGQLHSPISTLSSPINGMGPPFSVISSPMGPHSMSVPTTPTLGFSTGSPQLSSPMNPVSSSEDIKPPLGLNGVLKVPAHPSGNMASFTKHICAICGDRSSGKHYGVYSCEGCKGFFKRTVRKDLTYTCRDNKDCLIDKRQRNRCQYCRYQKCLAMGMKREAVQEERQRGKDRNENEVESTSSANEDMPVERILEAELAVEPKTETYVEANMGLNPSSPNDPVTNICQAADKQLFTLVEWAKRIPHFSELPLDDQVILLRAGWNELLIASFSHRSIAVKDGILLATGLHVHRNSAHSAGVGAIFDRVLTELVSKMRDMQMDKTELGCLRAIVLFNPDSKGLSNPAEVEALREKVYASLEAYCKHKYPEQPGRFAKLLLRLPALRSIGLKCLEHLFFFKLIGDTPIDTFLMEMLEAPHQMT

COc1ccc(Cl)cc1C(=O)NCCc1ccc(S(=O)(=O)NC(=O)NC2CCCCC2)cc1
not listed: [11] | [12] | [13] | [14] | THRB (gene 7068) [15] | [16] | THRB (gene 7068) [17]
inactive: all other assays above

O=[N+]([O-])c1ccc(NCCO)c(OCCO)c1
inactive: [1] | [2] | [3] | [4] | [5] | [6] | [8]

CC[C@@]1(O)C(=O)OCc2c1cc1n(c2=O)Cc2cc3c(CN(C)C)c(O)ccc3nc2-1
inactive: [11] | [12] | [13]
active: [1] 7.02 µM | [2] 0.807 µM | [3] 7.35 µM | [4] 0.381 µM | [5] 7.74 µM | [6] 0.692 µM | [7] 7.27 µM | [8] 6.7 µM

CCCCC(=O)O[C@]1(C(=O)CO)[C@@H](C)C[C@H]2[C@@H]3CCC4=CC(=O)C=C[C@]4(C)[C@@]3(F)[C@@H](O)C[C@@]21C
active: [5] 38.7 µM
not listed: [11] | [12] | [13] | THRB (gene 7068) [15] | [16] | THRB (gene 7068) [17]
inactive: all other assays above

Oc1c(I)cc(I)c2cccnc12
active: [1] 10.6 µM | [3] 9.75 µM | [5] 23 µM
not listed: [9] | [10] | [14] | THRB (gene 7068) [17]
inactive: all other assays above

CCCCCOc1ccc(C2SC(=O)NC2=O)cc1OCC (stereo not given)
active: THRB (gene 7068) [15] 1.76 µM | THRB (gene 7068) [17] 10.8 µM
not listed: [9] | [10] | [13] | [14]
inactive: all other assays above

NNc1nncc2ccccc12
not listed: [11] | [12] | [13] | [14] | THRB (gene 7068) [15] | [16] | THRB (gene 7068) [17]
inactive: all other assays above
